Results reported in PubChem BioAssay AID1220 (Sanford-Burnham Center for Chemical Genomics, 2008).
Screen size: about 190,000 compounds; about 1,300 (0.68%) were called active. No stated cut-off is given here; in the data, active means inhibition above about 50%; inactive means the rest. For the sample, actives were picked, then their nearest neighbours and some compounds at random.

target: Mannose-6-phosphate isomerase (Homo sapiens) (UniProt P34949); assay: MPI inhibition at elevated mannose 6-phosphate – biochemical, fluorescence intensity, high mannose 6-phosphate, primary screen (AID 1220); conditions: recombinant PMI enzyme, coupled fluorescence intensity; at 20 µM; active compounds read high
Sequence (P34949 whole entry, looked up): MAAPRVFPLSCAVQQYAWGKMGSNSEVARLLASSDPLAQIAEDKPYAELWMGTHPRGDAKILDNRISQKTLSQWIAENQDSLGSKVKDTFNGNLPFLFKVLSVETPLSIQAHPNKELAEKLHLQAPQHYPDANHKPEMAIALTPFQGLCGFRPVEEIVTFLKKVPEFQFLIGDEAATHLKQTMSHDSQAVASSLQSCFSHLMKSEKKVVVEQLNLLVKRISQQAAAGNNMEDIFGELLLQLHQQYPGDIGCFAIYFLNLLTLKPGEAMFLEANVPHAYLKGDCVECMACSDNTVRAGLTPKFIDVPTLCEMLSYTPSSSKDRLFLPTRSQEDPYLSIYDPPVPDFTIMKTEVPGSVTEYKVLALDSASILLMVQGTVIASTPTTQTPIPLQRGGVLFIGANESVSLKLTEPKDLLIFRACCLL

Structure (SMILES) | inhibition
O=C(NCc1ccc(Cl)cc1)C(=O)NCC(c1cccnc1)N1CCN(c2ccc(F)cc2)CC1 (stereo not drawn) | 2.5% (inactive)
COc1cccc(N=Cc2ccc(O)cc2O)c1 | 52.5% (active)
CCOC(=O)/C(N=Nc1ccc(C(=O)O)cc1[N+](=O)[O-])=C(\C)O | -1.9% (inactive)
O=[N+]([O-])c1cc(C(F)(F)F)ccc1NCCOc1ccccc1 | 9% (inactive)
COc1ccc([N+](=O)[O-])cc1N(CC(=O)NC1CCCC1)S(C)(=O)=O | -1.4% (inactive)
CCOc1c(OC(C)=O)ccc(/C=C/c2ccc3cccc(OC)c3n2)c1[N+](=O)[O-] | 11.3% (inactive)
O=C(CCCSc1nc2ccccc2s1)NC1=NCCS1 | 1.7% (inactive)
O=[N+]([O-])c1ccc(O)c(/C=N/Nc2ccccn2)c1 | -20.1% (inactive)
Cc1ccc(S(=O)(=O)NCC(=O)NCC(=O)OCC(=O)N2CC(=O)Nc3ccccc32)cc1C | 13.9% (inactive)
COC(=O)c1ccc(CC(=O)c2c(C)cc(O)cc2O)o1 | 50.8% (active)
CC1(C(=O)O)Sc2[nH]c(=O)sc2C2c3ccccc3OC(=O)C21 (stereo not drawn) | 14.1% (inactive)
CCC(CC)c1nnc(NC(=O)c2ccco2)s1 | 8.5% (inactive)
CC(NC(=O)c1cc(-c2ccc(Br)cc2)on1)c1ccccc1 (stereo not drawn) | -3.3% (inactive)
CCOC(=O)N1CCC(N2Cc3cccc(C(=O)Nc4ccc(F)cc4)c3C2=O)CC1 | -3.9% (inactive)
O=C(CSCc1nc2ccccc2[nH]1)Nc1ccc(Oc2ccccc2)cc1 | 10.1% (inactive)
CSc1nc2ccccc2n1CC(=O)N1CCCCC1 | 8.7% (inactive)
Oc1ccc(CCC2CCCCN2Cc2nc(C3CC3)no2)cc1 (stereo not drawn) | 5.5% (inactive)
Fc1ccc(CNC(=S)Nc2ccc(OC(F)F)cc2)cc1 | 5.2% (inactive)
CCOc1cc(C2C(C#N)=C(N)Oc3n[nH]c(-c4ccncc4)c32)cc([N+](=O)[O-])c1O (stereo not drawn) | 24.5% (inactive)
O=C(NC(=S)N1CCCCC1)c1cccnc1 | -1.5% (inactive)
CC(=O)Nc1cc(Cl)ccc1OS(=O)(=O)c1ccc(C)cc1 | 6.5% (inactive)
CC(=O)c1cccc(N2C(=NC(=O)C(C)C)SC3CS(=O)(=O)CC32)c1 (stereo not drawn) | 10.5% (inactive)
O=C(C[n+]1ccc(-c2cc(C(=O)Nc3cccc(C(F)(F)F)c3)c3ccccc3n2)cc1)c1cccc([N+](=O)[O-])c1 | -6.2% (inactive)
CNc1nc2[nH]c(=O)c3c(c2s1)OC(N)=C(C#N)C3c1cccc(F)c1 (stereo not drawn) | 54.7% (active)

Structure (SMILES) | inhibition
Cc1cc(NC(=O)COC(=O)C2COc3ccccc3O2)no1 (stereo not drawn) | -4.4% (inactive)
Cc1ccc(O)c(NC(=O)c2noc3c2CCc2ccccc2-3)c1 | 13% (inactive)
Nc1nn2c(-c3ccccc3)cc(=O)[nH]c2c1N=Nc1ccc(O)cc1 | 55.4% (active)
COc1cc(/C=C(\C#N)C(=O)c2c[nH]c3ccccc23)cc(OC)c1O | 70% (active)
CN1CCN(S(=O)(=O)c2ccc(NC(=O)c3csc4ccccc34)cc2)CC1 | -13.4% (inactive)
CCOC(=O)N1CCC(N2C(=O)c3ccccc3C2Nc2cc(Cl)c(OC)cc2OC)CC1 (stereo not drawn) | 21.3% (inactive)
CCS(=O)(=O)c1ccc(-c2csc(-c3ccccc3Cl)n2)c(Cl)c1Cl | 5.5% (inactive)
CCOC(=O)c1c(NC(=O)c2c(C(=O)O)cccc2[N+](=O)[O-])sc(C)c1C | 8.7% (inactive)
O=C(Nc1ccc2c(c1)OCO2)Nc1ccc2c(c1)OCO2 | 15.8% (inactive)
CCCN1C(=O)/C(=C/C=C2\N(CC)c3ccccc3C2(C)C)SC1=S | 10.7% (inactive)
O=C(Cc1c[nH]c2ccccc12)NCc1ccccc1F | 7.1% (inactive)
Cc1nc2ccc(NC(=S)NCCCO)cc2nc1C | -2.9% (inactive)
O=C(Cn1cnc2ccccc2c1=O)NCc1cccs1 | 36.2% (inactive)
CC(=O)Nc1ccc(NC(=O)Cn2c(=O)n(-c3ccc(F)cc3)c(=O)c3oc4ccccc4c32)cc1 | -9.8% (inactive)
COc1ccc(C=Nc2cccc3ncccc23)cc1 | 63.3% (active)
COc1cc(C(=O)Oc2c(CN3CCOCC3)cc(Cl)c3cccnc23)cc(OC)c1OC | 35.9% (inactive)
CCOC(=O)Cn1nc(C)n(-c2c(C)cccc2C)c1=O | 8.1% (inactive)
CCC/C=N/NC(=O)c1cc(-c2ccccc2)nc2ccccc12 | -2.1% (inactive)
O=C(NCc1ccco1)C(=O)NCC1OCCCN1S(=O)(=O)c1ccccc1 (stereo not drawn) | -6.2% (inactive)
COc1ccc2c(c1)CC/C(=C\C=C\c1ccccc1)C2=O | 52.8% (active)
O=C1C=C(Nc2ccc(O)cc2)CC(c2ccco2)C1 (stereo not drawn) | 60.2% (active)
Nn1c(SCc2ccccn2)nncc1=O | -1.6% (inactive)
CNc1nc(-c2c[nH]c3ccccc23)cs1 | -53.9% (inactive)
Nc1ccccc1C(=O)N=Nc1[nH]c(N)c2ccccc12 | 9.9% (inactive)

Structure (SMILES) | inhibition
COc1ccc2[nH]c(=O)c(CNc3cccc(C)c3)cc2c1 | 55.1% (active)
CCOC(=O)C1CCN(C(=S)Nc2cccc(C)c2C)CC1 | 52.8% (active)
CN1CC=C2C(C#N)=C(N)C(C#N)(C#N)[C@H](c3ccoc3)[C@H]2C1 | 15.1% (inactive)
CN(C)c1cc[nH]c(=O)c1C#N | 6.4% (inactive)
CC1(C)C(=O)Nc2ccccc2N1C(=O)COc1cccnc1[N+](=O)[O-] | -1.5% (inactive)
O=[N+]([O-])c1ccc(Oc2cccc(F)c2)c2ccncc12 | -0.7% (inactive)
O=c1c2ccccc2sn1-c1ccc(S(=O)(=O)N2CCCC2)cc1 | 5% (inactive)
Cc1ccc(S(=O)(=O)N2CCN(c3ccc([N+](=O)[O-])c4cccnc34)CC2)cc1 | 20.2% (inactive)
CN1CCc2c(sc3c2C(=O)NC(c2ccccc2)N3)C1 (stereo not drawn) | 33% (inactive)
COc1ccc(NC(=O)Cn2nc3n(c2=S)CCC3)cc1 | 2.7% (inactive)
O=C(Nc1nc(-c2ccc(Cl)cc2Cl)cs1)c1ccc(OCC2CCCO2)cc1 (stereo not drawn) | 11.1% (inactive)
Cc1c(Cl)cccc1NC(=O)Cn1cc(C(F)(F)F)cc(Cl)c1=O | -5.8% (inactive)
CCOC(=O)c1c(C)[nH]c(C)c1C(=O)COC(=O)c1ccc(Cl)c(S(N)(=O)=O)c1 | -8.6% (inactive)
Cc1ccc2cccc(N=Cc3c(C)[nH]n(-c4ccccc4)c3=O)c2n1 | -9.8% (inactive)
CC(=O)n1cc([C@H]2C=C(C(=O)NCc3ccccc3)O[C@@H](OCCCCO)C2)c2ccccc21 | 46.3% (inactive)
O=C1OC(Nc2cc(Br)cc3cccnc23)c2ccccc21 (stereo not drawn) | 50.7% (active)
NC(=O)C1=C[C@H](c2ccccc2)C[C@H](OCc2ccc(CO)cc2)O1 | 59.2% (active)
Cc1ccsc1C=Nc1ccc(O)cc1 | 45.3% (inactive)
O=S(=O)(c1ccc(Cl)cc1)N1CCN(c2ccc(N3CCOCC3)nn2)CC1 | -2.7% (inactive)
Cc1ccc2cccc(OCC(=O)Nc3ccc4c(c3)OCO4)c2n1 | 15.2% (inactive)
CC1=C(C#N)c2nc(N)c(C#N)c(C)c2/C1=C\c1ccc(C)cc1 | -35.8% (inactive)
CC(=C/c1ccco1)/C=N/NC(=O)c1nnn(-c2nonc2N)c1CN(C)C | 59.6% (active)
CN(C1=C(NC(=O)c2ccc(Cl)cc2)C(=O)c2ccccc2C1=O)c1ccccc1 | 25.2% (inactive)
CCCC(=O)NC(c1cccs1)c1cc(Cl)c2cccnc2c1O (stereo not drawn) | 38.8% (inactive)

Structure (SMILES) | inhibition
CCc1sc(C(=O)NCCc2ccc(S(N)(=O)=O)cc2)cc1Br | 7.3% (inactive)
CCOc1cc(N2CCOCC2)c(OCC)cc1NC(=O)Cc1cccc(OC)c1 | 8.1% (inactive)
Cc1nc2cc(C)c(C)cc2s1 | -8.8% (inactive)
CC(C)N1C(=O)S/C(=C/c2ccc3c(c2)n(C)c(=O)n3C)C1=O | 7.6% (inactive)
COc1ccccc1NC(=O)c1cnc(Nc2ccccc2OC)c2ccccc12 | 6.4% (inactive)
O=C1CC(N2CCN(c3ccc(O)cc3)CC2)C(=O)N1c1ccc2c(c1)OCO2 (stereo not drawn) | 60.4% (active)
CCC(=O)N(CC)C1=C(O)c2ccccc2C(=O)C1=O | 15.9% (inactive)
COCCN=c1scc(-c2cc(OC)c(OC)c(OC)c2)n1/N=C/c1c(C)[nH]c2ccccc12 | 13.7% (inactive)
Cc1ccc2[nH]c3c(=O)n(CCN4CCNCC4)cnc3c2c1 | 24.5% (inactive)
O=C(Cn1cncn1)NCCC(c1ccccc1)c1ccccc1 | 5.2% (inactive)
Cc1ccc(-c2csc(NC(=O)CSc3ncn(-c4ccccc4)n3)n2)cc1 | 0% (inactive)
Nc1cc2c(cc1C(=O)c1ccccc1F)OCCO2 | 13.3% (inactive)
CC(C(=O)OCC(=O)Nc1ccc(S(=O)(=O)N2CCCCC2)cc1)N1C(=O)c2ccccc2C1=O (stereo not drawn) | 7.2% (inactive)
O=S(=O)(c1ccccc1)N1CCN=C1SCc1ccc(Cl)c(Cl)c1 | -0.5% (inactive)
CCn1c(CN2CCN(CCO)CC2)nc2ccccc21 | 2.7% (inactive)
CC(C)OC(=O)c1cc2ccccc2[nH]1 | 7.4% (inactive)
CCOc1cc(C(c2c(C)[nH][nH]c2=O)c2c(C)[nH][nH]c2=O)ccc1O | 49.7% (inactive)
Cc1cc(C)c(S(=O)(=O)/N=C2\C=CC(=O)C(Cl)=C2)c(C)c1 | -6.5% (inactive)
Clc1cccc(-c2ccc(C=Nc3ccc(N4CCOCC4)cc3)o2)c1 | 33.8% (inactive)
CC(=O)Nc1ccc(NC2=C(Cl)C(=O)c3ccccc3C2=O)cc1 | 57.8% (active)
COc1ccc(NC(=O)CSc2ccc(F)cc2)cc1S(=O)(=O)N1CCCCC1 | 8.6% (inactive)
